Most compounds without a hit are left out; they make up all but 12% or so of the library.
Pf growth 96h = Primary qHTS for delayed death inhibitors of the malarial parasite plastid, 96 hour incubation | hit rate 6.9% among 320,000 | AID 504834, 2011 | Potency, µM (highest dose often 28.7 µM), hits mostly inhibitors | P. falciparum luciferase reporter growth, 96 h
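Infected RBCs, 2% Hct / 0.05% parasitemia final; luciferase-reporter P. falciparum; cpd 96 h, 37 C, 5% CO2; luciferase detection reagent; luminescence.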
NS1 function inh = qHTS Assay for Inhibitors of Influenza NS1 Protein Function; Potency, µM (series often up to 46.1 µM); hit rate 0.4% among 270,000; calls by dose curve; further: actives are rising curves; nearly all actives have a fitted effect of over 50% in size
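In this qHTS, NS1 from influenza A is expressed in budding yeast, where it slows growth. Cells are switched from glucose to 2% galactose medium (pH 6.0, -URA), treated with compound, and growth recovery is read at OD600.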
SARS PLpro yeast = qHTS of Yeast-based Assay for SARS-CoV PLP; S. cerevisiae expressing SARS-CoV PLpro, growth rescue; AID 485353, 2010; Potency, µM (highest dose often 32.9 µM), usual class: activators; hit rate 0.19% among 330,000; calls by dose curve; further: nearly all actives have a fitted effect of over 55% in size
Pf growth 48h = Primary qHTS for delayed death inhibitors of the malarial parasite plastid, 48 hour incubation; Potency, µM (highest dose often 28.7 µM), hits mostly inhibitors; AID 504832, 2011; P. falciparum luciferase growth in erythrocytes, 48 h; hit rate 5.9% among 310,000
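Firefly luciferase activity from engineered P. falciparum reports growth; inhibitors lower the luminescent signal. Cultures contained 2% hematocrit erythrocytes at 0.1% final parasitemia.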
HCV inhibitor = qHTS Assay for Inhibitors of Hepatitis C Virus (HCV); Huh7.5.1 HCVcc-Cre infection, luciferase reporter, 44 h; Potency, µM (titrated, usually from 41.8 µM), most hits filed as inhibitors; hit rate 3.4% among 340,000; AID 651820, 2012
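Reporter virus HCVcc-Cre (~0.5 moi) infects cells exposed to compound; seeding density 1,000 cells/well with 4 h settling beforehand. Luminescence, 15 sec read, taken 44 h post-infection following a 15 min RT substrate incubation.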
AMA1-RON2 inh = qHTS for Inhibitors of AMA1-RON; Towards Development of Antimalarial Drug Lead: Primary Screen. AlphaScreen AMA1-biotinylated RON2 peptide binding. Potency, µM (series often up to 58.2 µM), most hits filed as inhibitors. hit rate 0.2% among 360,000; further: nearly all actives have a fitted effect of over 45% in size
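AMA1 (3D7) with his tag at 25 nM final met compounds first, then biotinylated RON2 peptide at 25 nM; detection used donor plus acceptor beads, 10 µg/mL apiece, read by AlphaScreen after 30 min at room temperature.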
Numbers stand for hits; [ ] = dose if it differs, or a comment. Unless noted, the call rests on the fitted dose curve; in most records, active means well fitted curve in the direction sought with a large enough effect; inconclusive means small, poorly fitted or top-dose-only effect, or another doubt; inactive means no such curve, though single readings can be large; an effect the other way counts as inactive or inconclusive.

How did Cc1nnc(SCC(=O)NC(C)(C)C)n1NCc1c(F)cccc1Cl do in these assays?
Pf growth 96h: 2.3µM; NS1 function inh: inactive; SARS PLpro yeast: inactive; Pf growth 48h: inactive; HCV inhibitor: inactive; AMA1-RON2 inh: inactive

Results for O=C(CSc1ccccc1)Nc1ccc2c(c1)OCO2 ?
Pf growth 96h: inactive; NS1 function inh: inactive; SARS PLpro yeast: inactive; Pf growth 48h: inactive; HCV inhibitor: inactive; AMA1-RON2 inh: inactive

Results for CCS(=O)(=O)c1ccc(-c2cccc(NC(=O)c3ccco3)c2)nn1 ?
Pf growth 96h: inconclusive; SARS PLpro yeast: inactive; Pf growth 48h: inconclusive; HCV inhibitor: inconclusive; AMA1-RON2 inh: inactive

Results for CSCCC(NC(=O)COc1ccccc1)C(=O)N(C)Cc1cccc(F)c1 (centres undefined) ?
Pf growth 96h: inactive; SARS PLpro yeast: inactive; Pf growth 48h: inconclusive; HCV inhibitor: inactive; AMA1-RON2 inh: inactive

How did Cc1[nH]c2ccccc2c1CCN(Cc1cccnc1)C(=S)Nc1cccc(F)c1 do in these assays?
Pf growth 96h: inconclusive; SARS PLpro yeast: inactive; Pf growth 48h: inconclusive; HCV inhibitor: 15.8µM; AMA1-RON2 inh: inconclusive

What do the screens show for `COc1cc(CNCCc2ccccc2)cc(Br)c1OCC(=O)Nc1ccccc1C`?
Pf growth 96h: inconclusive; SARS PLpro yeast: inactive; Pf growth 48h: inactive[5.75 µM]; HCV inhibitor: inconclusive; AMA1-RON2 inh: inactive

Results for CCc1nnc(NC(=O)c2ccc(Cl)nc2)s1 ?
Pf growth 96h: inactive; SARS PLpro yeast: inactive; Pf growth 48h: inactive; HCV inhibitor: inactive; AMA1-RON2 inh: inactive

How did O=C(O)c1ccc(NS(=O)(=O)c2ccc(NC(=O)c3ccccc3Cl)cc2)cc1 do in these assays?
Pf growth 96h: 6.6µM; NS1 function inh: inconclusive; SARS PLpro yeast: inactive; Pf growth 48h: inactive; HCV inhibitor: inactive; AMA1-RON2 inh: inactive

Results for COC(=O)c1cc(C(=O)Nc2ccc(C)cn2)cc([N+](=O)[O-])c1 ?
Pf growth 96h: 12µM; NS1 function inh: inactive; SARS PLpro yeast: inactive; Pf growth 48h: inactive; HCV inhibitor: inconclusive; AMA1-RON2 inh: inactive

Results for O=C(NCc1ccc(Cl)cc1)c1ccc2c(=O)n(CC3CCCO3)c(=S)[nH]c2c1 (centres undefined) ?
Pf growth 96h: 11.7µM; NS1 function inh: inactive; SARS PLpro yeast: inactive; Pf growth 48h: inactive; HCV inhibitor: inconclusive; AMA1-RON2 inh: inactive

How did Nc1nc2nc[nH]c2c(=O)[nH]1 do in these assays?
Pf growth 96h: inconclusive; Pf growth 48h: inconclusive; HCV inhibitor: 5µM; AMA1-RON2 inh: inactive

How did COc1ccc(C)cc1CN(C)c1ccc(S(=O)(=O)N2CCN(C)CC2)cn1 do in these assays?
Pf growth 96h: inconclusive; SARS PLpro yeast: inactive; Pf growth 48h: 10.4µM; HCV inhibitor: inconclusive; AMA1-RON2 inh: inconclusive

How did COc1ccc(C2C(C(=O)Nc3ccccc3)=C(C)Nc3nc(CCCO)nn32)cc1 (centres undefined) do in these assays?
Pf growth 96h: 13µM; NS1 function inh: inactive; SARS PLpro yeast: inactive; Pf growth 48h: inactive; HCV inhibitor: inactive; AMA1-RON2 inh: inactive

How did COc1cc(/C=C2/NC(=O)N(CC(=O)Nc3ccc(C)cc3)C2=O)ccc1Oc1ccc([N+](=O)[O-])cn1 do in these assays?
Pf growth 96h: inactive; NS1 function inh: inactive; SARS PLpro yeast: inactive; Pf growth 48h: inactive; HCV inhibitor: inactive; AMA1-RON2 inh: inactive

Results for COc1ccc(NC(=O)[C@@H]2CC=C[C@@H]3CCN(Cc4ccccc4)C(=O)[C@@H]32)cc1 ?
HCV inhibitor: inactive; AMA1-RON2 inh: inactive

Results for CCOCC(=O)Nc1c(C(=O)N2CCN(c3ncccn3)CC2)oc2ccccc12 ?
Pf growth 96h: inactive; NS1 function inh: inactive; SARS PLpro yeast: inactive; Pf growth 48h: inactive; HCV inhibitor: inactive; AMA1-RON2 inh: inactive

Results for Cc1[nH]c2ccccc2c1C(=O)COC(=O)Cn1cnc2ccccc21 ?
Pf growth 96h: inactive; NS1 function inh: inactive; SARS PLpro yeast: inactive; Pf growth 48h: inactive; HCV inhibitor: inactive; AMA1-RON2 inh: inactive
